# The supplement of paper PMC10849652
# The full data set covers some 7,900 targets. This sample favours those with a hit. About 0.6% of all pairs of compound and target were hits. Values without a mark were called inactive.
# Compound: CC1=C(SC2=C1C(=N[C@H](C3=NN=C(N32)C)CC(=O)N)C4=CC=C(C=C4)Cl)C
# Test: log2 fold change, soluble protein after heating vs DMSO (PISA); higher = thermal stabilisation; K562 cells, 10 uM, 30 min; active = over 0.2 and 3.5 SD of the protein, either way, in both replicates (recomputed)
# Summary of the method: (§1)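 K562 cells (2×10^6 cells/mL) were treated with 10 μM compound for 30 min, and aliquots were heated for 3 min over 48°C-58°C. Pooled aliquots were extracted in PBS with 0.5% NP-40 at 4°C, and the supernatant after 21,000xg for 90 min was measured by TMTpro 16plex LC-MS/MS with channel sums equalised. Reported thermal stability, relative to control samples and from duplicates, is a log2 fold change.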
# UniProt P17980, sequence (P17980 whole entry, looked up): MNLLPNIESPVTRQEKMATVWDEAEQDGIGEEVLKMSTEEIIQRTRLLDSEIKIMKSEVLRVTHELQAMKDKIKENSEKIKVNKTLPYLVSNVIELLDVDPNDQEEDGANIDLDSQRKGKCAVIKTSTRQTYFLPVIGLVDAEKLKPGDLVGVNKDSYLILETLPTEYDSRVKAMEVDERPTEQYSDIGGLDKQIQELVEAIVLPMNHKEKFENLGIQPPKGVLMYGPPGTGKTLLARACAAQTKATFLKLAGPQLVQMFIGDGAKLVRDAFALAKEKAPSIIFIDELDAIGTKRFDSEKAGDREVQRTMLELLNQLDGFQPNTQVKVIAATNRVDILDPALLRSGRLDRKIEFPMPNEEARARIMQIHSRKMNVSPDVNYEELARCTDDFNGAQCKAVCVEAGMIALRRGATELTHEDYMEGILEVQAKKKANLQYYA
# UniProt Q13131, sequence (Q13131 whole entry, looked up): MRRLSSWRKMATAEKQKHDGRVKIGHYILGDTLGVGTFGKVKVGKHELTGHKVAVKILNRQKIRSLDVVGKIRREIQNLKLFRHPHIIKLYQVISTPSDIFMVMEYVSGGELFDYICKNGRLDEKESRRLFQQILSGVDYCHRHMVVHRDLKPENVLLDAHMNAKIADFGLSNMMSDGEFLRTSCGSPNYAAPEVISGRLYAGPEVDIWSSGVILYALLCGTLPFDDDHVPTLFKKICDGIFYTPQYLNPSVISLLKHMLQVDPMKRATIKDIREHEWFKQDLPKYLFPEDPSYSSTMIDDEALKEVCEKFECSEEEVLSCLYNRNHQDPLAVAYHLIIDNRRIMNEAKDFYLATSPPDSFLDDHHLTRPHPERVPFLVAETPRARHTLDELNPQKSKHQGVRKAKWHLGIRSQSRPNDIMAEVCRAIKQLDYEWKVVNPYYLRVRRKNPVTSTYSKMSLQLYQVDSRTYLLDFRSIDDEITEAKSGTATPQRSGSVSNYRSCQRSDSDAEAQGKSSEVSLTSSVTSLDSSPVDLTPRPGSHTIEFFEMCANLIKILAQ
# UniProt Q13356, sequence (Q13356 whole entry, looked up): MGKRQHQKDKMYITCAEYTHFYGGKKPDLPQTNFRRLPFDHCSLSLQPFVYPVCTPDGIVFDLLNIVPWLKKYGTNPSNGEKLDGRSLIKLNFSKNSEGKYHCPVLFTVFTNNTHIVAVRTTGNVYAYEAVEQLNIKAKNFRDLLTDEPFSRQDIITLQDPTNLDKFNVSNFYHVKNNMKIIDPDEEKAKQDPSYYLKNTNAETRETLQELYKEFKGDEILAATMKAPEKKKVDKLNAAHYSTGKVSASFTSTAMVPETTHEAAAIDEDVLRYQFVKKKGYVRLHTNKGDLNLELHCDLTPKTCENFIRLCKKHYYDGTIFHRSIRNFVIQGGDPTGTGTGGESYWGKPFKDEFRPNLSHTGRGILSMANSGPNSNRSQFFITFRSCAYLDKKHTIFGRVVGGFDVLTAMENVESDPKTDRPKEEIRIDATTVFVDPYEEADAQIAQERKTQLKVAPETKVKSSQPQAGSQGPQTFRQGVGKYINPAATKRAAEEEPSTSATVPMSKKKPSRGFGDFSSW
# UniProt P09874, sequence (P09874 whole entry, looked up): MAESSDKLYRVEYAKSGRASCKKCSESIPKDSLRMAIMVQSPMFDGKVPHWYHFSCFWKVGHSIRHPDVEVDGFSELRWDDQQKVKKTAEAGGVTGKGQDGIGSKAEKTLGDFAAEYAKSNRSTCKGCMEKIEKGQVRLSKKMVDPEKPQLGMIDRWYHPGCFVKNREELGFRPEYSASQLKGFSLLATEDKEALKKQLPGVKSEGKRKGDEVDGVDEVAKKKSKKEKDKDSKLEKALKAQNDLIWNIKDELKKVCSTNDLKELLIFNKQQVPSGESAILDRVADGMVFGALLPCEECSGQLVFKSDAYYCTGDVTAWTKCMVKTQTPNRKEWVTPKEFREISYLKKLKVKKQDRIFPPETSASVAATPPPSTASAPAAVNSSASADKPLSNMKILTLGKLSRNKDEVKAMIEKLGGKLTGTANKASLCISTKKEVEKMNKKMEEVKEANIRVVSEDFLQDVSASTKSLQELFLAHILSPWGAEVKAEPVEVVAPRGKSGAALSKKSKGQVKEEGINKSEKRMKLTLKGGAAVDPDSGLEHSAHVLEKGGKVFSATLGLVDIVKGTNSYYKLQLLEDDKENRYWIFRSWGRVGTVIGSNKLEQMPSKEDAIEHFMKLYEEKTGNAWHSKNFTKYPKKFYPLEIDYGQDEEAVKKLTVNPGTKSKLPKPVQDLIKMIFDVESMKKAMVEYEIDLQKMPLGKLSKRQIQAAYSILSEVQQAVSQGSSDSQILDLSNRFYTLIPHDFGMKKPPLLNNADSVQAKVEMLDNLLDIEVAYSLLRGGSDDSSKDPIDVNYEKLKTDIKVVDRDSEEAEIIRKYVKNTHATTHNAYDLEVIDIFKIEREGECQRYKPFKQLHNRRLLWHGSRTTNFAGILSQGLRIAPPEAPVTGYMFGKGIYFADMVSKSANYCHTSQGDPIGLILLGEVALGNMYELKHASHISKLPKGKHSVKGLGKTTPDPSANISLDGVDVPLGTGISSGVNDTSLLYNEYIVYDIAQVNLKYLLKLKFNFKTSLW
# UniProt Q8WUA2, sequence (Q8WUA2 whole entry, looked up): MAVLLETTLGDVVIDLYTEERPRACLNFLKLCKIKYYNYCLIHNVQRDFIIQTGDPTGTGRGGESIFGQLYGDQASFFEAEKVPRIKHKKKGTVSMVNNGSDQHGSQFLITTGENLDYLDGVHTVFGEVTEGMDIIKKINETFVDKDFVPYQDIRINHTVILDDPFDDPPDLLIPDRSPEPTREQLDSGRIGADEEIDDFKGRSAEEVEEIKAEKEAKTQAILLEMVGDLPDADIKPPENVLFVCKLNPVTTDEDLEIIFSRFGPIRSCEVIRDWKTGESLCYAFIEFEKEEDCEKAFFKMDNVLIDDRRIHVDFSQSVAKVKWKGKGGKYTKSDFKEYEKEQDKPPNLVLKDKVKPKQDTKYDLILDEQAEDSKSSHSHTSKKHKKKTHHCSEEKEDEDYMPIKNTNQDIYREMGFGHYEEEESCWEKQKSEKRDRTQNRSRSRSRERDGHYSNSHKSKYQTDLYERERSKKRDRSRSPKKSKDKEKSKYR
# UniProt Q9UPN7, sequence (Q9UPN7 whole entry, looked up): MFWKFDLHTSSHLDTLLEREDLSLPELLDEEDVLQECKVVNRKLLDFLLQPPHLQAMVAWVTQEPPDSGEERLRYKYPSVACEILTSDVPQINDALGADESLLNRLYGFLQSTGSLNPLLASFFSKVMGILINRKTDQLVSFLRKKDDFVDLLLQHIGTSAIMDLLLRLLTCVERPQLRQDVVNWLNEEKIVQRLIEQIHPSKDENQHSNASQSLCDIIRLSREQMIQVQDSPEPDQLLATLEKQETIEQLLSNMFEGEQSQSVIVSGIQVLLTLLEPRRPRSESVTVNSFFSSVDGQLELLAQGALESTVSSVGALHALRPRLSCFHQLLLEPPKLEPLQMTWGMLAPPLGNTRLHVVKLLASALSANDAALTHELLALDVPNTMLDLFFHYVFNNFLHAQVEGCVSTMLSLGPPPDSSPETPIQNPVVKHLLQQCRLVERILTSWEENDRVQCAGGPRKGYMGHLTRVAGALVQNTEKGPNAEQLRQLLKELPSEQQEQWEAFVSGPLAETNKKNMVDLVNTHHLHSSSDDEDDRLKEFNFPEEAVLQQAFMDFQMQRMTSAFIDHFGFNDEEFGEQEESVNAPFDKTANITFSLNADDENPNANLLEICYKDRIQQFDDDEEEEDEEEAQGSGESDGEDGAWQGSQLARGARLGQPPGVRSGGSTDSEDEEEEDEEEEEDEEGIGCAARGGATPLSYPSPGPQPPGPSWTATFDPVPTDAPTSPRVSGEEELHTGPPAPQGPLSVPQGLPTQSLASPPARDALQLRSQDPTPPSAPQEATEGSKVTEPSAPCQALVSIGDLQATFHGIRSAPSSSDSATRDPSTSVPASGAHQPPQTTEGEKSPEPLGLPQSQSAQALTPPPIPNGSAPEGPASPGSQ
# UniProt Q8N8N7, sequence (Q8N8N7 whole entry, looked up): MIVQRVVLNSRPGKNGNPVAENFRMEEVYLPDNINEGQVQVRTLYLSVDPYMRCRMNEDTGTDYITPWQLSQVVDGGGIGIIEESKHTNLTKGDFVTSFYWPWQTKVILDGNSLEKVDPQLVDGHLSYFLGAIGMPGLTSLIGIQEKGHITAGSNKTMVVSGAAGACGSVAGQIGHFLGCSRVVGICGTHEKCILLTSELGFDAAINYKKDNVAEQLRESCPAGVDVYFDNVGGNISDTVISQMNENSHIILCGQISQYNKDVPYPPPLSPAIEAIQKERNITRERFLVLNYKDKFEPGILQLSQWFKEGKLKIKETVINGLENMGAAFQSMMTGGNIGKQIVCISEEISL
row,Target,log2 fold change
1,RAB11FIP1 (UniProt Q6WKZ4),0.071
2,PC (UniProt P11498),0.031
3,PTGR2 (UniProt Q8N8N7),0.055
4,PRKAG1 isoform 3 (UniProt P54619),0.067
5,PTPA (UniProt Q15257),0.021
6,PARP1 (UniProt P09874),0.027
7,PRKAA1 isoform 2 (UniProt Q13131),0.085
8,PRKCA (UniProt P17252),0.124

# Compound: CC1=C2C(=CC=C1)N=C(N(C2=O)C3=CC=CC=C3C)CN4C=NC5=C(N=CN=C54)N
# Test: as above
# Summary of the method: as §1
row,Target,log2 fold change
1,PPIL4 (UniProt Q8WUA2),0.036
2,PHF5A (UniProt Q7RTV0),0.018
3,PPP6R1 (UniProt Q9UPN7),0.108
4,POP1 (UniProt Q99575),0.029
5,PSMB4 (UniProt P28070),-0.038
6,PRKCG (UniProt P05129),0.033
7,PPIL2 (UniProt Q13356),0.098
8,PMM2 (UniProt O15305),-0.027
9,PLCB3 (UniProt Q01970),0
10,PRG4 (UniProt Q92954),-0.15
11,PSMC4 (UniProt P43686),-0.022
12,PSMC3 (UniProt P17980),-0.058
13,PCBP2 (UniProt F8VRH0),-0.013
14,PBX2 (UniProt P40425),-0.011
15,PRKAR1B (UniProt P31321),0.059
16,PRUNE1 (UniProt Q86TP1),0.023
